Experimental data from PubChem BioAssay AID1845 (The Scripps Research Institute Molecular Screening Center, 2009).
Out of some 290,000 compounds screened, about 490 (0.17%) were called active. No stated cut-off is given here; in the data, active means inhibition above about 37%; inactive means the rest. The full list was thinned out, with actives kept by preference.

Experiment: DNA intercalator displacement agents – biochemical, FID fluorescence, artefact control for HCV NS3 helicase inhibitor project, primary screen (AID 1845);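 further: 0% = vehicle and 100% = reference compound; higher means more ethidium bromide displaced from hairpin DNA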
Conditions: DNA fluorescent intercalator displacement, at 7.9 µM, hits give high values

Row | SMILES | inhibition
1 | CC(=N\NC(=O)c1cc(Br)ccc1O)/C(=N/O)C(=O)Nc1ccccc1 | -11.2% (inactive)
2 | Cn1c(=O)n(C)c2cc(S(=O)(=O)Nc3ccc(F)cc3)ccc21 | -0.97% (inactive)
3 | CCN(CC)CCNC(=O)c1sc2ncn(CC(=O)Nc3ccc(C)c(Cl)c3)c(=O)c2c1C | 37% (active)
4 | COc1ccc(CNC(=O)C(c2ccc(O)cc2)N(Cc2ccco2)C(=O)c2snc(C(N)=O)c2N)cc1 (stereo unspecified) | -26.1% (inactive)
5 | C#CCOCCOCCOCCNc1nc(N2CCN(C(=O)[C@H](C(C)C)n3cc(CCO)nn3)CC2)nc(N2CCN(C(=O)[C@H]([C@@H](C)CC)n3cc(CCCN=C(N)N)nn3)CC2)n1 | 21.4% (inactive)
6 | Cn1c(=O)c2ccccc2n(CC(=O)Nc2ccc3c(c2)OCCO3)c1=O | -7.1% (inactive)
7 | Cc1cccc(-c2nc(CS(=O)CC(=O)NC(C)CCc3ccccc3)c(C)o2)c1 (stereo unspecified) | -57.2% (inactive)
8 | CC(C)[C@@H](NC(=O)OC(C)(C)C)C(=O)NCC1CCC(C(=O)N[C@@H](Cc2ccccc2)C(=O)O)CC1 (stereo partly specified) | -37.5% (inactive)
9 | CCCCCC1CC(COc2ccccc2)OC1=O (stereo unspecified) | -26.6% (inactive)
10 | CN(C)C(=O)c1ccc(NC(=O)c2ccccc2-c2ccccc2)cc1 | -15.1% (inactive)
11 | O=C(CCN1CCCO1)N1CCCC(N2CCN(c3cccc(C(F)(F)F)c3)CC2)C1 (stereo unspecified) | -34.6% (inactive)
12 | NS(=O)(=O)c1ccc(CCNc2nc(C(F)(F)F)nc3ccccc23)cc1 | -2.69% (inactive)
13 | O=C(CCN1CCc2ccccc2C(O)(c2ccccc2)C1)c1ccc2c(c1)OCCO2 (stereo unspecified) | 13.1% (inactive)
14 | O=C(c1ccc[nH]c1=S)N1CCN(S(=O)(=O)c2ccc(Br)cc2Cl)CC1 | -16.3% (inactive)
15 | CCCCc1nc(SCC(=O)Nc2nnc(C(C)C)s2)n[nH]1 | -16.5% (inactive)
16 | Cc1ccc(C2CC(c3cccc(NS(C)(=O)=O)c3)=NN2S(C)(=O)=O)cc1 (stereo unspecified) | -20.2% (inactive)
17 | CN(C)C(=O)CCC(=O)N1CCCCC1C(=O)Nc1ccc(Oc2ccccc2F)cc1 (stereo unspecified) | -34% (inactive)
18 | Cc1sc2nc(SCCO)n(-c3ccccc3)c(=O)c2c1C | -17.8% (inactive)
19 | CC1CN(C(=O)CCC(=O)NCCCN2CCC(Cc3ccccc3)CC2)c2cc(Cl)ccc2O1 (stereo unspecified) | 41.2% (active)
20 | S=C(Nc1ccc(Cl)cc1Cl)N1CCCC1 | 0.9% (inactive)
21 | COc1cccc(CNc2nc(C(F)(F)F)nc3ccccc23)c1 | -5.57% (inactive)
22 | COC(=O)c1c(NC(=O)C(=O)N2CCCCC2)sc2c1CC(C)(C)OC2 | -42.8% (inactive)
23 | O=C(NCCN1CCOCC1)c1ccc(/C=C2\Sc3ccccc3N(Cc3ccc(F)cc3)C2=O)cc1 | 0.94% (inactive)
24 | COc1ccc(CCNC(=O)C(=O)NCC2OCCN2S(=O)(=O)c2ccc(F)cc2)cc1OC (stereo unspecified) | -32.4% (inactive)
25 | CCN(CC)CCNC(=O)Cn1cnc2sc(C)c(S(=O)(=O)N3CCOCC3)c2c1=O | 11.1% (inactive)
26 | C#CCOCCOCCOCCNc1nc(N2CCN(C(=O)[C@H](C(C)C)n3cc(CCO)nn3)CC2)nc(N2CCN(C(=O)[C@H](C(C)C)n3cc(CCO)nn3)CC2)n1 | -49.9% (inactive)
